# Screens as filed in PubChem.
# Hits are enriched below; roughly 2.9% of the tested compounds scored in any of these assays.
# Integrin act MD – integrin-mediated muscular dystrophy alleviation activation; alpha7betagal myoblasts, beta-gal FDG fluorescence, 48 h; 350,000 compounds, 0.064% hits; Potency, µM (series often up to 38.3 µM), inactives show at the top dose activation, hits mostly activators; active means well fitted activation curve with a large enough effect; inconclusive means small, poorly fitted or top-dose-only effect; inactive means no such curve, though single readings can be large or run the other way;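 further: potency means the concentration at half of the fitted maximal effect; 100% = response of the positive control SU9516; nearly all actives have a fitted effect of over 60% in size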
#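 alpha7betagal+/- myoblasts (passage 13, 250/well) treated 48 h at 37C with compounds at 1:260 dilution of DMSO stock. Lysed, then beta-galactosidase activity read as FDG fluorescence (ex 480/em 540) after 30 min, with pre-read for autofluorescence.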
# D3 ag – agonists of human D3 dopamine receptor | D3R DiscoveRx beta-arrestin cells, luminescence, 90 min | 410,000 compounds, 0.58% hits | P35462 | max activation, % | AID 652048; in the data active means max activation above about 30%; further: 0% is about no effect
# Target sequence (P35462 whole entry, looked up): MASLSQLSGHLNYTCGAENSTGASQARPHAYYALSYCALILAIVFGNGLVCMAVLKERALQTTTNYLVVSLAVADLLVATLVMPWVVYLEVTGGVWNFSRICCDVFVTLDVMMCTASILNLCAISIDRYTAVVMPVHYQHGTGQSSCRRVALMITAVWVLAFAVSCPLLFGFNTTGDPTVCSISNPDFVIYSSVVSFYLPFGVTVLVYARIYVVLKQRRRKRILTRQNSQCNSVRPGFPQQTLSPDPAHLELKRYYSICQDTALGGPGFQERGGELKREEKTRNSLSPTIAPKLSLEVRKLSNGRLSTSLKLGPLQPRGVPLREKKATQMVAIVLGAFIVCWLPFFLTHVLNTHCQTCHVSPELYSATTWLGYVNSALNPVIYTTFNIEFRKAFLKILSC
#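 Cells at 1500/well, incubated overnight, then treated with pinned compounds (dopamine as control) for 90 min at 37 degrees C. DiscoveRx reagent added for 30 - 60 minutes at room temperature; luminescence read.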
# DRD3 antagonist – blocks the human D3 dopamine receptor; P35462; 360,000 compounds, 2.5% hits; max response, negative = inhibition, %; D3R cells, DiscoveRx beta-arrestin luminescence, antagonist mode; stronger effect = lower value; AID 652054; in the data active means max response below about -50%; inconclusive means no clear call, values can overlap the other calls; further: on the % scale 0 is the no-effect control and ±100 the full control effect
#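 Cells plated overnight at 1500 cells/well, then exposed to library compounds with dopamine controls for 90 minutes at 37 degrees C. DiscoveRx reagent added for 30–60 minutes at room temperature; luminescence read, quantitative HTS format.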
# * = called active by the depositor; ? = inconclusive; . = no result shown; [ ] = dose if it differs, or a comment.
SMILES,Integrin act MD,D3 ag,DRD3 antagonist
Cc1cc(C)c(NC(=O)COC(=O)Cn2nc(-c3ccccc3)oc2=O)c(C)c1,12.1%,-6.0,-55.2*
CC(CNCC1CCCO1)COc1ccccc1 (centres undefined),-3.7%,-18.5,-79.4*
CC1(C(=O)O)CCCN(C(=O)c2cccnc2Oc2ccccc2)C1 (centres undefined),.,5.2,11.4
O=C(NCC(F)(F)F)N1CCOCC1,11.1%,-3.0,-1.2
CCOC(=O)C1CCCN(C(=O)/C=C/c2ccccc2[N+](=O)[O-])C1 (centres undefined),-16.9%,-2.4,-8.2
CC(NC(=O)Nc1ccc(Cl)c(Cl)c1)C(c1ccccc1)N1CCOCC1 (centres undefined),?,-15.2,-1.1
Cc1ccc(Cn2nnnc2CN2CCC(NC(=O)c3ccc(Br)cc3)CC2)cc1,6.5%,0.8,-64.7*
COc1cccc(C(O)c2nc(-c3cccc(C(=O)O)c3)cs2)c1 (centres undefined),.,3.7,-23.0
C(CNC1C2CC3CC(C2)CC1C3)CN1CCOCC1 (centres undefined),1.7%,1.8,-6.9
Cc1ccc(N2C(=O)c3ccccc3C2=O)cc1,6.6%,1.5,?
CCCC(c1nnnn1CCc1ccccc1)N1CCN(C2CCCC2)CC1 (centres undefined),-11.0%,-1.7,?
Cc1ccc([N+](=O)[O-])cc1NC(=O)CN(C)CCOc1ccccc1,0.2%,-11.1,?
CC1c2cc3c(cc2CCN1C(=O)c1ccc(Br)cc1)OCCCO3 (centres undefined),-64.8%,1.0,-10.4
CCOC(=O)C1(C)CCCN1C(=O)c1ccccc1OC (centres undefined),.,11.2,22.5
CCC(C)CCN1C(N(C)C)=NC[C@@H]1CC(C)C (some centres undefined),-41.7%,-13.9,0.0
CCc1nc2ccc(C(=O)Nc3cc(-c4ccccc4)ccc3OC)cn2c1N(C)CCCc1ccccc1,.,-14.8,?
CCCc1nnc(SCC(=O)N2CCCC(C)C2)n1CCOC (centres undefined),-19.5%,-6.6,-57.9*
COc1ccc(Nc2nc(C)nc3c2nnn3Cc2ccccc2)cc1OC,-16.4%,2.5,0.0
CCN1CCN(S(=O)(=O)c2ccc(Cl)c(C(=O)NC3CCCC3)c2)CC1,8.9%,5.0,-5.7
CSc1ccc(C(=S)N2CCN(Cc3ccccc3)CC2)cc1,12.9%,-3.5,?
Cn1c(OCc2cccnc2)nc2c1c(=O)n(Cc1ccccc1)c(=O)n2C,0.2%,5.1,-28.5
CCCc1nc2oc3c(=O)[nH]cnc3c2c2c1CCCC2,12.6%,-14.4,-5.7
Clc1ccccc1Cc1noc(CN2CCCCC2CCc2ccccn2)n1 (centres undefined),-34.3%,-11.1,4.8
O=C(O)c1ccccc1C(=O)N1CCN(c2cccc(Cl)c2)CC1,-12.2%,-18.2,-54.6*
O=c1oc2cc(O)ccc2cc1S(=O)(=O)c1ccccc1,?,34.7*,-6.8
SMILES,Integrin act MD,D3 ag,DRD3 antagonist
COc1ccc(OC)c(-c2noc(N3CCN(c4cc(C)ccc4C)CC3)n2)c1,.,4.3,.
C=CCn1nc(-c2ccccc2)cc1C(=O)OCC,18.8%,40.0*,111.7
OCCN1C2=NCCCN2c2ccccc21,-8.2%,3.6,-8.2
O=C(CCN1C(=O)C2C3CCC(C3)C2C1=O)OCC(=O)c1ccc(Br)cc1 (centres undefined),-14.9%,-2.5,-20.0
COc1ccccc1NC(=O)NCCN1CCN(c2cccc(Cl)c2)CC1,-10.8%,-6.7,-91.6*
COc1ccc(OCCN2CCC(C(=O)NC(c3ccccn3)c3ccccc3OC)CC2)cc1 (centres undefined),.,22.0,-5.4
CC(=O)c1ccc(N(C(=O)CNC(=O)c2ccco2)C(C(=O)NC2CCCC2)c2ccc(C)o2)cc1 (centres undefined),10µM*,-25.1,2.3
O=C(Cc1ccc(Br)cc1)Nc1ccc(S(=O)(=O)NCC2CCCO2)cc1 (centres undefined),-35.7%,4.7,-13.5
O=[N+]([O-])c1cnc(Sc2ccncn2)c([N+](=O)[O-])c1,-9.6%,-10.0,0.0
CN(CC(=O)Nc1ccc(Cl)cc1)C(=O)c1cccc(S(=O)(=O)NCc2ccccc2)c1,28.7%,-30.9,-64.2*
CCOc1ccccc1N1CCN(C(=O)c2cc3ccccc3cc2OC)CC1,0.0%,1.1,2.9
c1cncc(-c2nc3ccccc3[nH]2)c1,-2.1%,1.6,-13.1
S=C(NCCc1ccccc1)Nc1ccccn1,-0.5%,-3.1,-10.9
CCc1nc2c(OCc3cc(Cl)cc(Cl)c3)cccn2c1N(C)C(=O)c1ccc(OC)cc1,.,-10.9,-62.9*
CCn1c(C)nc2cc(-c3nnc(-c4c(-c5ccccc5)noc4C)o3)ccc21,-23.5%,41.1*,87.0
CCCC(=O)Nc1ccc2c(c1)c1ccccc1n2CC,25.6%,-0.7,-7.7
COCc1nnc(NC(=O)CCCCCN2C(=O)c3ccccc3C2=O)s1,3.4%,3.5,6.7
CCOc1cc(N2CCOCC2)c(OCC)cc1NC(=O)Cc1cccc2ccccc12,6.9%,0.7,12.1
CC(NC(=O)c1nn(C)c2c1CSc1ccccc1-2)c1ccccc1 (centres undefined),.,1.5,.
Cc1nc(Nc2ccc3c(c2)OCO3)c2oc3ccccc3c2n1,4.4%,-2.5,-54.1*
COc1ccc(NC(=O)/C(C#N)=C/c2ccc(OCc3cc(=O)n4nc(C)sc4n3)cc2)cc1,.,-14.3,.
O=C(O)c1ccc(Nc2cc(Cl)c3nonc3c2[N+](=O)[O-])cc1,21.8%,4.0,-22.7
COc1cc(C(=O)NCCCNc2nc3cc(C)cc(C)c3cc2C#N)cc(OC)c1OC,-31.1%,-2.8,16.9
O=C1N/C(=N/N=C/c2ccc(F)cc2)SC1c1ccccc1 (centres undefined),5.2%,-0.6,-3.6
CCN/C=C(\C#N)S(=O)(=O)c1ccc(Br)cc1,-9.8%,3.5,3.0
SMILES,Integrin act MD,D3 ag,DRD3 antagonist
O=C1S/C(=C\c2ccc(O)c([N+](=O)[O-])c2)C(=O)N1c1ccccc1Cl,21.9%,-6.0,-24.2
O=C(NCCN1CCN(Cc2ccccc2)CC1)Nc1cc(Cl)cc(Cl)c1,-50.9%,-18.1,-9.6
COc1nccnc1NS(=O)(=O)c1ccc(N=Cc2c(C)[nH]n(-c3ccc(C)c(C)c3)c2=O)cc1,-1.8%,0.8,-59.7*
O=C(C(=Cc1ccccc1)CN1CCCCC1)c1ccccc1,-2.6%,-23.1,-91.4*
CCNC(=S)NNC(=O)c1csc2ccccc12,14.0%,-17.5,-25.6
Cc1occc1-c1nnc(SCC(=O)Nc2nc(-c3ccccc3)cs2)o1,0.0%,12.3,13.7
O=C(NC1CCCCC1)C1CCCN(S(=O)(=O)c2ccc(F)cc2)C1 (centres undefined),-4.3%,-9.6,2.9
CC(C(=O)O)c1ccc(CC2CCCC2=O)cc1 (centres undefined),.,15.5,14.1
CCCCC(c1nnnn1CC1CCCO1)N1CCN(Cc2ccccc2)CC1 (centres undefined),4.1%,-5.7,-78.4*
CC(O)CNCCOc1ccccc1-c1ccccc1 (centres undefined),22.6%,-37.2,-80.0*
COc1ccc(C2=Nc3ccc(C)cc3C(c3ccccc3)N2CC(=O)NN)cc1 (centres undefined),?,-31.2,-105.2*
CC(C)N1C/C(=C/c2cccnc2)C(=O)/C(=C/c2cccnc2)C1,-16.6%,6.9,?
Cc1ccc(NC(=O)C2=C(c3ccccc3)S(=O)(=O)CCS2(=O)=O)cc1,-75.0%,-22.5,-71.3*
